Screens (PubChem BioAssay)
PTPN22 act = increases human PTPN22 phosphatase activity | Q9Y2R2 | recombinant LYP, DiFMUP fluorescence; 0 = plate median, 100 = signal doubled | activation, % at 2 µM | 96,000 tested, 0.11% active;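 active = activation at 2 µM above a set limit, the mean plus 5 SD, cut at about 37% in these data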
Target sequence (Q9Y2R2 whole entry, looked up): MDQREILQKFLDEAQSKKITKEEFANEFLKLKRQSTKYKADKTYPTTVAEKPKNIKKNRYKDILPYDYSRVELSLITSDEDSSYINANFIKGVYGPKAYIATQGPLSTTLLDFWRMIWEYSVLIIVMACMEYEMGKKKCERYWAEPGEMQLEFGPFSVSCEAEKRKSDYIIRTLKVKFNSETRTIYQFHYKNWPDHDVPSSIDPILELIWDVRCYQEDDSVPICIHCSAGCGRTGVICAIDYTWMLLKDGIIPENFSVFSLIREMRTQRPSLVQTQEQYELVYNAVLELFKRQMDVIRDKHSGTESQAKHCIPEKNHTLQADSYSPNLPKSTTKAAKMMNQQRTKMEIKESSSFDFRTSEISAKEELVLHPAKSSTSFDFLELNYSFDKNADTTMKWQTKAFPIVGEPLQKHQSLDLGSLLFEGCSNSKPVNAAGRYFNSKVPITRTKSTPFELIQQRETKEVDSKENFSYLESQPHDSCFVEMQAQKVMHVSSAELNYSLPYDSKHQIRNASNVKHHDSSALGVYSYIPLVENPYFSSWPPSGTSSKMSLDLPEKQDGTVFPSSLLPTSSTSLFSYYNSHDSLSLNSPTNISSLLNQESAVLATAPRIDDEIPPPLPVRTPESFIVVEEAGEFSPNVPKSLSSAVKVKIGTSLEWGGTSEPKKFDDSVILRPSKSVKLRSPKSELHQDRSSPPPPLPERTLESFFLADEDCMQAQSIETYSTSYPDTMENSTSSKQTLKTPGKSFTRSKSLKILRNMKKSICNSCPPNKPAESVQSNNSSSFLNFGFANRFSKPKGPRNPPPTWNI
PLK1 inh = inhibitors of human PLK1 kinase; P53350; recombinant PLK1 kinase, TR-FRET peptide phosphorylation; inhibition, % at 10 µM; 97,000 tested, 0.53% active; AID 619;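 active = inhibition of 50% or more in the single-concentration screen; inactive = inhibition below 50%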;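 note: 0% = DMSO max control and 100% = H-89 dihydrochloride min control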
EphB4 antag = EphB4-ephrin-B2 interaction antagonism. P54760. 97,000 tested, 0.15% active. AID 720. inhibition, % at 7 µM. EphB4 LBD / TNYL-RAW-Alexa532 peptide, fluorescence polarization;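 active = inhibition above the screen-wide mean inhibition plus 3 SD, cut at about 15% in these data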;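 note: 0% = DMSO wells and 100% = excess unlabeled TNYL-RAW peptide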
PLK1 PBD inh = inhibitors of human Plk1 polo box domain binding | P53350 | Plk1 PBD phosphopeptide binding, fluorescence polarization | inhibition, %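 (tested at about 20 µM)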 | 97,000 tested, 0.13% active; in the data active = inhibition above about 34%, passing the limit was not always enough
FAK blocker = FAK (human) kinase inhibition. Q05397. biochemical FAK kinase activity assay. inhibition, %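 (tested at 7 µM)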. 97,000 tested, 0.84% active;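 note: 0% = DMSO and 100% = reference compound high control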
LYP inh 2 = blocks human PTPN22 phosphatase activity. recombinant LYP catalytic domain, DiFMUP fluorescence. inhibition, % at 2 µM. 96,000 tested, 0.21% active. AID 640;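 active = inhibition at 2 µM at or above a set limit, the screen mean plus 3 SD, cut at about 24% in these data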;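 note: 0% = DMSO with enzyme and 100% = enzyme fully blocked by orthovanadate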
PLK1 inh conf = PLK1 (human) kinase inhibition, confirmed; shares compounds with PLK1 inh; recombinant PLK1 kinase, TR-FRET peptide phosphorylation; inhibition, % at 10 µM; 210 tested, 20% active; AID 744;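 active = inhibition at or above 50% in each of two repeat confirmation tests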;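 note: 0% = DMSO max control and 100% = H-89 kinase-blocked min control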
Plk1 interf = counter-screen for Plk1 inhibitors: compound assay interference. inhibition (interference), % at 10 µM. Plk1 TR-FRET assay interference, compound added post-reaction. shares compounds with PLK1 inh. 210 tested, under 10 active. AID 756;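 active = both duplicate runs show 50% or greater inhibition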;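 note: 0% = DMSO max control and 100% = H-89 min control inhibited reaction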
PBD redox DR = counter-screen for Plk1 PBD inhibitors: redox cycling H2O2 generation. AID 876. DTT. EC50, µM. 120 tested, under 10 active. shares compounds with PLK1 PBD inh; call rule not given here
FAK inh confirm = FAK (human) inhibition confirmed; inhibition, % at 7 µM; shares compounds with FAK blocker; 750 tested, 28% active; FAK kinase biochemical inhibition assay
* hit, by the source's call; . = not tested or not shown. Compounds with a hit are over-represented: about 1.7% of the library has one in this group of screens. Cut-off read from the data, not from the text of the source, unless noted: active = inhibition above about 19%; inactive = the rest.

SMILES	PTPN22 act	PLK1 inh	EphB4 antag	PLK1 PBD inh	FAK blocker	LYP inh 2	PLK1 inh conf	Plk1 interf	others
CCOC(=O)C(C(=O)NCc1ccc(F)cc1)c1ncc(C(F)(F)F)cc1Cl (centres undefined)	-12	-6	-3	8	1	14	.	.
NC(=O)Cn1c(S(=O)(=O)Cc2ccccc2)nc2ccccc21	3	-12	1	43*	3	-11	.	.	PBD redox DR=>50
COCCCNC(=O)c1ccc(CS(=O)(=O)c2ccc(Br)cc2)o1	.	75*	2	-16	-4	.	-6	-50
C=CCn1c2ccccc2c2nnc(SCc3ccc4nonc4c3)nc21	18	-6	0	50*	-1	-20	.	.	PBD redox DR=>50
O=C(COc1ccc2ccccc2c1)Nc1cccc2cccnc12	-1	-8	1	9	13	0	.	.
CCOc1ccc2nc(NC3=NC(C)(C)C=C(C)N3)nc(C)c2c1	4	-7	-8	-21	1	-6	.	.
N#Cc1c(NC(=O)CSc2ncnc3sccc23)oc(-c2ccco2)c1-c1ccco1	-13	77*	-1	-4	22*	13	-9	-53	FAK inh confirm=1
c1ccc(COc2ccc(Nc3ncnc4nc[nH]c34)cc2)cc1	1	72*	-6	-19	7	-4	44	-52
CC(C)OCCCn1c(=NC(=O)c2ccncc2)c(C#N)cc2c(=O)n3ccccc3nc21	-17	-14	1	10	7	15	.	.
CCOc1ccc(C(=O)Nc2cc(-c3nc4ccccc4[nH]3)ccc2C)cc1[N+](=O)[O-]	-12	-8	2	-3	10	17	.	.
c1ccc2c(-c3ccncc3)c[nH]c2c1	3	78*	10	-16	21*	-2	71*	-60	FAK inh confirm=9
COCCNC(=O)c1ccc(CS(=O)(=O)c2ccc(C)cc2)o1	-5	-15	7	-4	4	4	.	.
CCC(=O)Nc1ccc(-c2nn3c(C)nnc3s2)cc1	5	-2	-7	5	-1	-5	.	.
CC1CCN(CC(O)COc2cccc(F)c2)CC1 (centres undefined)	.	74*	-5	7	2	.	-2	-55
O=C(Nc1nc2ccccc2s1)c1cc2c(s1)-c1ccccc1OC2	-4	-16	2	53*	11	3	.	.	PBD redox DR=>50
O=C(O)c1ccccc1OCCOc1ccccc1C(=O)O	-14	-2	-13	30	8	11	.	.
CCOC(=O)c1c(C)[nH]c(O)c1C=Nc1ccc(Cl)cc1	-12	-13	1	14	14	15	.	.
Cc1cc(N)ccc1N1CCCC1	-18	80*	13	11	74*	20	20	-24	FAK inh confirm=58*
CC1(C)CC(=O)c2sc(NC(=O)c3ccc4ncsc4c3)nc2C1	-5	-17	6	18	-3	2	.	.
Cc1cc(=O)n(CC(C)O)c(O)c1C#N (centres undefined)	-3	-8	-3	2	-2	4	.	.
O=C(NCCCN1CCOCC1)c1cc(-c2ccc3c(c2)OCO3)nc2ccccc12	.	72*	-5	28	-3	.	-1	-51
CCOc1ccc(/C=N/NC(=O)COc2ccccc2-c2ccccc2)cc1	4	-13	-1	43	4	1	.	.
CC/C(=N\NC(=O)c1ccc(-c2ccccc2)cc1)C12CC3CC(CC(C3)C1)C2	-14	6	2	-12	-3	12	.	.
Cc1c(NC(=O)C(C)N2C(=O)C3C4C=CC(C4)C3C2=O)c(=O)n(-c2ccccc2)n1C (centres undefined)	.	71*	-6	-20	1	.	-6	-47
Cc1cccc(Nc2ncnc3nc[nH]c23)c1	2	76*	7	9	15	-5	81*	-48
SMILES	PTPN22 act	PLK1 inh	EphB4 antag	PLK1 PBD inh	FAK blocker	LYP inh 2	PLK1 inh conf	Plk1 interf	others
COc1ccccc1/C=C1\NC(=S)N(CC2CCCO2)C1=O (centres undefined)	7	-10	9	12	-4	-4	.	.
Cn1nnnc1SCC(=O)Nc1ccc(N2CCOCC2)cc1	6	75*	4	-13	0	-10	-3	-54
Cc1ccc(C)c(Nc2ncnc3nc[nH]c23)c1	0	41	0	1	4	-3	.	.
COc1ccc(OCc2nn3c(-c4ccco4)nnc3s2)cc1	4	7	-3	-1	1	-4	.	.
O=C(c1cc2ccccc2oc1=O)N(Cc1ccc2c(c1)OCO2)Cc1ccco1	0	-7	-4	1	2	2	.	.
COc1ccc(-c2csc3ncnc(NCCN4CCOCC4)c23)cc1	-2	-2	-2	21	4	2	.	.
CCCc1[nH]nc2c1C(c1ccc(O)c(OC)c1)C(C#N)=C(N)O2 (centres undefined)	-3	109*	1	0	20*	-1	-3	-46	FAK inh confirm=0
CCCCOC(=O)Cn1c(=N)n(CCN2CCOCC2)c2ccccc21	-6	-10	-4	46	0	8	.	.
O=C(N/C=N/OCc1ccc(Cl)cc1Cl)NOCc1ncc(C(F)(F)F)cc1Cl	-10	-13	-2	-4	3	11	.	.
CC(=O)c1c(C)[nH]c(C(=O)OCC(=O)Nc2cc(C(F)(F)F)ccc2N2CCOCC2)c1C	2	0	0	0	-5	-5	.	.
O=C1C2C3C=CC(C3=C(c3ccccc3)c3ccccc3)C2C(=O)N1Cc1ccccc1 (centres undefined)	7	-5	-6	37	1	-8	.	.
O=C(COc1ccccc1C(=O)N/N=C\c1ccc(O)c(O)c1)N/N=C/c1ccc(O)c(O)c1	-28	86*	-1	5	2	32*	72*	69*
O=c1ccc2cc3c([nH]c4ccc(Br)cc43)oc-2c1O	-15	71*	11	6	0	14	22	-20
O=C(c1ccc(-n2cnnn2)cc1)N1CCCCC1	24	-9	-3	48*	0	-21	.	.	PBD redox DR=>50
CCC(=O)Nc1ccccc1C(=O)NC1CCCCC1	9	-12	-2	41*	-1	-7	.	.	PBD redox DR=>50
COc1ccc(CC(=O)Nc2c3c(nn2-c2cccc(Cl)c2)CS(=O)(=O)C3)cc1	-2	-1	2	10	9	7	.	.
Cc1cc(C)c(S(=O)(=O)N(C)CC(=O)NC2CCCC2)c(C)c1	2	-18	-3	-5	2	-2	.	.
CC1CCN(CC(O)COc2ccc(F)cc2)CC1 (centres undefined)	.	75*	6	0	1	.	-8	-58
O=C(Cn1c(S(=O)(=O)Cc2ccccc2)nc2ccccc21)N1CCCCC1	-5	-9	9	2	-4	4	.	.
